From PubChem BioAssay
Artemis inh – Artemis (human) endonuclease inhibition | Q96SD1 | recombinant Artemis, quenched FAM hairpin cleavage fluorescence | inhibition, % at 10 µM | actives 0.78% (n = 30,000);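 active means at 10 µM dose, at least 30% inhibition, measured as corrected fluorescence normalized to stimulator and neutral control wells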
Target sequence (Q96SD1 whole entry, looked up): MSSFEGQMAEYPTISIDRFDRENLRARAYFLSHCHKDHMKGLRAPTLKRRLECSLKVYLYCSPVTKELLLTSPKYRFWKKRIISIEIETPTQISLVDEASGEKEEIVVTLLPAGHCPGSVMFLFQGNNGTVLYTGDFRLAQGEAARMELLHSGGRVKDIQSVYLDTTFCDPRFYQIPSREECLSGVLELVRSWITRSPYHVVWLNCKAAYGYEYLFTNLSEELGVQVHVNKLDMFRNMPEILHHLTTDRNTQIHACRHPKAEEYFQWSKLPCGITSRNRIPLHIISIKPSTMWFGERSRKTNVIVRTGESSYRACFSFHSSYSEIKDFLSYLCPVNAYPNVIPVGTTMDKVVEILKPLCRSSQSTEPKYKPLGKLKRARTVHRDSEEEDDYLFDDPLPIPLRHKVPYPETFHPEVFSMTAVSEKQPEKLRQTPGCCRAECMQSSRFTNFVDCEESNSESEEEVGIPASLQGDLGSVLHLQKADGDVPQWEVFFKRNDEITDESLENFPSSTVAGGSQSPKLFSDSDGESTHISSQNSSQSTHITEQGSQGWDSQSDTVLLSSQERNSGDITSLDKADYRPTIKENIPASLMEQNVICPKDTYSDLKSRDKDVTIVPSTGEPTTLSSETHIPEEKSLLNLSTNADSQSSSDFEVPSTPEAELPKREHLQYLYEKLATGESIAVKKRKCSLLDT
Each line names hits and unclear results; the compound was inactive in the other large screens. Only a selection was taken, and hits are over-represented in it overall.

Clc1ccc(-c2cn3cccnc3n2)cc1	none
OC1CCN(c2c3c(nc4cc(-c5ccc(Cl)cc5)nn24)CCC3)CC1	none
COc1ccc(-c2nn(-c3ccccc3)cc2C(=O)Nc2nccs2)cc1	Artemis inh 47.3
O=C(Nc1ccccn1)C(=O)N1CCCCC1	none
Oc1c(Br)cc(C2N=C(c3ccccc3Cl)NO2)cc1Br (stereo not given)	Artemis inh 31.2
COc1ccc(-c2csc(/C(C#N)=C(\O)CSc3nccn3C)n2)cc1OC	none
COc1cccc(-c2cn3nc4c(nc3n2)CCCC4)c1	Artemis inh 35.6
COC(=O)c1ccc(NC(=O)c2cn(-c3ccccc3)nc2-c2ccncc2)cc1	none
Cc1ccc(S(=O)(=O)CC(=O)N(C)C)cc1	none
COc1cccc(-c2csc(NC(C)=O)n2)c1	none
O=C1NC(=O)/C(=C\c2ccccc2Oc2ccc(F)c(F)c2)S1	Artemis inh 33.7
CN1CCN(CCC(=O)Nc2ccc3c(c2)OCO3)CC1	none
O=c1c2ccccc2nc(N/N=C/c2ccc(O)cc2)n1O	none
Cc1cccc(NC(=S)NNC(=O)c2nn(C)cc2Cl)c1	none
CCn1c(SCC(=O)Nc2oc(-c3ccccc3)c(-c3ccccc3)c2C#N)nnc1-c1ccco1	none
CCn1c(SCC(=O)Nc2oc(-c3ccccc3)c(-c3ccccc3)c2C#N)nnc1-c1ccncc1	Artemis inh 31.4
CCC(=O)Nc1ccc(C(=O)Nc2ccc3c(c2)OCO3)cc1	Artemis inh 36.3
O=c1c(O)c(-c2ccc3c(c2)OCO3)oc2ccccc12	none
CN(C)/N=C/c1c(O)ccc2ccccc12	none
CCOC(=O)c1c(NC(=O)CSc2nncs2)sc(C)c1C	none
COc1ccccc1NC(=O)N1CCN(c2ncccn2)CC1	none
Cc1[nH]c2ccc(Br)cc2c(=O)c1CN1CCOCC1	none
COc1ccc(Cl)cc1S(=O)(=O)Oc1ccc(NC(C)=O)cc1	none
O=C(Nc1ccc(Cl)cc1)c1ccc2c(c1)OCO2	none
CCOC(=O)c1[nH]cnc1C(=O)NC(C)C	none
CCNC(=O)CSc1ncnc2sccc12	none
COc1ccc(-c2nn(-c3ccccc3)cc2CO)cc1	none
COc1ccc(-c2nnc(SCC(=O)NCc3cccs3)n2CC(C)C)cc1	none
CCOC(=O)c1c(NC(=O)CSc2nnc3c(n2)[nH]c2ccccc23)sc2c1CCN(C)C2	Artemis inh 42.0
CCCc1nc2ccccc2c(=O)n1/N=C/c1ccc(O)cc1O	none
N#Cc1c(NC(=O)CSc2ncnc3sccc23)oc(-c2ccco2)c1-c1ccco1	Artemis inh 31.3
CCOc1ccccc1NC(=O)CSc1nnc(-c2ccccc2Cl)n1Cc1ccco1	none
O=C(O)CCN1C(=O)/C(=C\c2ccc(-c3nc4ccccc4s3)o2)SC1=S	none
CNC(=O)CC(=O)Nc1ccccc1C(=O)O	none
O=C(O)c1ccccc1C(=O)OCc1ccccc1	none
Cn1cccc1C(=O)C(=O)Nc1cccc(Cl)c1Cl	none
O=C(c1cccnc1)N1CCN(C(=O)c2ccccc2F)CC1	none
CC(=O)NC1(c2ccc(F)cc2)CCN(C(=O)Nc2ccc(F)cc2F)CC1	none
Nc1c(-c2ccc(Cl)cc2)cnn1C1CCS(=O)(=O)C1 (stereo not given)	none
N#Cc1ccsc1NC(=O)CSc1ncnc2ccccc12	none
Oc1ccc2ccccc2c1C=NC12CN3CCN(CN(C3)C1)C2	Artemis inh 40.9
Cc1cc(C)c(S(=O)(=O)c2ccccc2C)c(OCC(C)(C)C)n1	none
COc1ccc(OC(=O)c2cnn(-c3ccccc3)c2C)cc1	none
COc1ccc(-n2c(SCC#N)nc3ccccc3c2=O)cc1	none
CCc1c(C(=O)NNC(=S)NCCc2ccccc2)csc1C	none
O=c1c2ccccc2nc(N/N=C/c2c(O)ccc3ccccc23)n1O	Artemis inh 61.0
Cn1c(C(=O)O)c(CC(=O)NCc2cccnc2)c2ccccc21	none
COc1cc(Nc2nnc(C)s2)c(Cl)cc1Cl	none
Cc1ccc(S(=O)(=O)NC2CCCc3ccccc32)cc1C (stereo not given)	none
O=c1ccc2cc3c([nH]c4ccc(Br)cc43)oc-2c1O	Artemis inh 80.9
CC(C(=O)N1CCCc2ccccc21)N1C(=O)c2ccccc2C1=O (stereo not given)	none
COc1cccc(-c2cc(C(F)(F)F)n3nc(N)nc3n2)c1	none
Cc1ccc(N2C(=O)C(Cl)=C(NCc3ccccc3)C2=O)c(C)c1	none
C/C(=N\O)c1ccccc1C(=O)O	Artemis inh 46.1
O=C1CCCN1CC(CN1CCOCC1)Sc1nc2ccccc2c(=O)n1-c1ccccc1 (stereo not given)	Artemis inh 33.2
Cc1cc(NC(=O)CSc2nc3ccccc3c(=O)n2-c2ccccc2)no1	none
CCOC(=O)c1cncc(C(=O)O)c1	none
Clc1ccc(-c2cn3nc4c(nc3n2)CCCC4)cc1	Artemis inh 37.1
CCOC(=O)c1sc(NC(=O)COC(=O)Cn2cnc3ccccc32)c(C(=O)OCC)c1C	none
CCOC(=O)c1c(NC(=O)CSc2nnnn2-c2ccccc2)sc2c1CCC(C)C2 (stereo not given)	none
N#Cc1c(NC(=O)CSc2ccccn2)oc(-c2ccccc2)c1-c1ccccc1	none
CC(C)Cn1[nH]c2c3c(ccc2c1=O)C(=O)c1ccccc1C3=O	none
O=C(O)c1cc(-c2ccccc2Cl)n[nH]1	none
COc1ccc(S(=O)(=O)N/N=C(/C)c2cccc(NC(=O)c3ccccc3Cl)c2)cc1	none
Cc1[nH]n(-c2cccc(Cl)c2)c(=O)c1C=NC12CN3CN(CN(C3)C1)C2	none
